{"source": "PubChem BioAssay AID1224860", "about": "(National Center for Advancing Translational Sciences (NCATS), 2016)", "note": "Inconclusive results are not listed. Calls of active or inactive are those of the source. Calls come from the whole dose curve; as a rule, active = well fitted cell-killing curve with a large enough effect; inconclusive = small, poorly fitted or top-dose-only effect; inactive = flat fitted curve, though single readings scatter.", "data": [{"experiment": "Compound cytotoxicity measured by an ATP content assay as a counter-screen for lead compounds in human iPSC derived neural progenitor cells (hNPCs)", "settings": "human iPSC-derived NPC viability, ATP luminescence; series mostly up to 46.1 µM; activity, negative = cytotoxicity: at the top concentration", "method_in_brief": "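hNPCs (human iPSC-derived) seeded 16–20 h, then exposed to compound for 6, 24 or 72 h at 37 C. ATP-content luminescence read after 10 min at room temperature; cytotoxicity expressed as percent inhibition of viability.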", "values": [{"molecule": "O=C(O)[C@@H](c1ccc(OCc2ccc3ccccc3n2)cc1)C1CCCC1", "activity, negative = cytotoxicity": "1.28% (inactive)"}, {"molecule": "C[C@H](NC(=O)C(=O)Nc1ccccc1C(C)(C)C)C(=O)N[C@@H](CC(=O)O)C(=O)COc1c(F)c(F)cc(F)c1F", "activity, negative = cytotoxicity": "-0.979% (inactive)"}, {"molecule": "Cc1[nH]c(C=C2C(=O)Nc3ccccc32)c(C)c1CCC(=O)O", "activity, negative = cytotoxicity": "5.02% (inactive)"}, {"molecule": "CN(C)c1ccc2cc(C(=O)N[C@@H](CCCN=C(N)CCl)C(=O)NCc3ccccc3)ccc2c1", "activity, negative = cytotoxicity": "-7.42% (inactive)"}, {"molecule": "CC=CC[C@@H](C)C(=O)[C@H]1C(=O)N[C@@H](C(C)C)C(=O)N(C)CC(=O)N(C)[C@@H](CC(C)C)C(=O)N[C@@H](C(C)C)C(=O)N(C)[C@@H](CC(C)C)C(=O)N[C@@H](C)C(=O)N[C@H](C)C(=O)N(C)[C@@H](CC(C)C)C(=O)N(C)[C@@H](CC(C)C)C(=O)N(C)[C@@H](C(C)C)C(=O)N1C", "activity, negative = cytotoxicity": "-13.2% (inactive)"}, {"molecule": "CC1(C)Cc2c(sc(NC(=S)NC(=O)c3ccccc3)c2C(=O)O)CO1", "activity, negative = cytotoxicity": "2.96% (inactive)"}, {"molecule": "CN(C)c1ccc(/C=C2\\C(=O)Nc3ccccc32)cc1", "Potency": "8.69 µM (active)"}, {"molecule": "CN1CCN(c2cc3c(nn2)Oc2ccccc2N3C)CC1", "activity, negative = cytotoxicity": "1.81% [at 23.8 µM] (inactive)"}, {"molecule": "O=c1cc(-c2ccccc2)oc2cc(O)cc(O)c12", "activity, negative = cytotoxicity": "-13.1% (inactive)"}, {"molecule": "O=C1c2ccccc2C(=O)c2c1ccc(O)c2O", "activity, negative = cytotoxicity": "-12.2% (inactive)"}, {"molecule": "OCc1ccc(-c2ccc(-c3ccc(CO)s3)o2)s1", "Potency": "10.9 µM (active)"}, {"molecule": "O=C1C[C@@H](c2ccc(O)cc2)Oc2cc(O)cc(O)c21", "activity, negative = cytotoxicity": "-6.55% (inactive)"}, {"molecule": "O=C(O)Cc1ccc(-c2ccccc2)cc1", "activity, negative = cytotoxicity": "0.151% (inactive)"}, {"molecule": "COCCn1c2c([n+](Cc3cnccn3)c1C)C(=O)c1ccccc1C2=O", "Potency": "0.69 µM (active)"}]}]}
